Assay results as given in the supplement of paper PMC6805474.
A number with no mark means an inactive call.

Key:
[1] = tested on: Schistosoma mansoni schistosomula (NMRI); assay: phenotypic severity score (0-4); higher = more antischistosomal effect, active = 2 or more; conditions: 10 µM
[2] = tested on: Schistosoma mansoni schistosomula (Liberian); assay: drug effect (1 - score/DMSO control score) (fraction); higher = more antischistosomal effect, active = 0.5 or more; extreme values may be limits of the assay; conditions: 10 µM
Outline: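 Schistosomula of the Liberian strain of Schistosoma mansoni were mechanically transformed from cercariae, pre-incubated for at least 12 h, and placed at 50 per well in flat-bottom 96-well plates with Medium 199 containing 5% FCS. Compounds were tested in duplicate at 10 µM at 37 °C and 5% CO2, alongside wells holding 0.1% DMSO. Parasites were scored visually at 10× after 24, 48 and 72 h on a quarter-point scale running from 3 (normal) to 0 (dead). Drug effect came from the mean test-well score relative to the mean DMSO-well score, with negative values set to zero and plates accepted only when the DMSO wells averaged at least 2.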
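Wherever phenotypic severity score (0-4) is given: visual microscopic scoring of shape, motility and density changes versus 0.5% DMSO solvent controls, one point per descriptor, degeneracy or death scored 4, mean of duplicate wells.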

| SMILES | phenotypic severity score ([1]; 24 h) | phenotypic severity score ([1]; 48 h) | phenotypic severity score ([1]; 72 h) | drug effect ([2]; 24 h) | drug effect ([2]; 48 h) | drug effect ([2]; 72 h) |
| --- | --- | --- | --- | --- | --- | --- |
| Cc1ccc2cc(C3NC(=O)c4ccccc4N3)c(Cl)nc2c1 (stereo unspecified) | 0 | 0 | 1 | 0.05 | 0.0811 | 0.111 |
| O=C1[C@@H](Oc2ccccc2)[C@@H](c2ccc(Cl)cc2)N1CCn1cnc2c(NCc3ccccc3)ncnc21 | 3 (active) | 4 (active) | 4 (active) | 0.136 | 0.1 | 0.158 |
| c1ccc(-c2nc(NC3CCCCC3)cc(C3CC3)n2)nc1 | 0 | 0 | 0 | < 0 | 0.0811 | 0.152 |
| CC1=NN(c2nc3ccccc3s2)C(=O)C1Cc1cccc2ccccc12 (stereo unspecified) | 0 | 0 | 0 | 0.0909 | 0.1 | 0.127 |
| c1cc(C2=NCCN2)cc(-c2cc(-c3ccc(C4=NCCN4)cc3)no2)c1 | 0 | 0 | 0 | 0.1 | 0.111 | 0.125 |
| N#Cc1nc(-c2ccccc2F)oc1NCCc1ccccc1 | 0 | 0 | 0 | 0.2 | 0.111 | 0.125 |
| O=S(=O)(c1ccc(Cl)cc1)N1CCN(C(=S)NCc2ccco2)CC1 | 1 | 0 | 0 | 0.05 | 0.0811 | 0.111 |
| Cc1nn(C)cc1C(C)Nc1nncc(-c2ccc(C(F)(F)F)cc2)n1 (stereo unspecified) | 0 | 0 | 0 | 0.136 | 0.1 | 0.105 |
| Cc1cc(OCC(=O)NCc2ccccc2)c2cc(Br)ccc2n1 | 0 | 0 | 0 | 0.1 | 0.0556 | 0.0625 |
| CC(C)n1nc(-c2cc3c(Cl)cccc3[nH]2)c2c(N)ncnc21 | 4 (active) | 4 (active) | 4 (active) | 0.55 (active) | 0.667 (active) | 1 (active) |
| NCCC(O)C(=O)N[C@@H]1C[C@H](N)[C@@H](OC2O[C@H](CN)[C@@H](O)[C@H](O)[C@H]2O)[C@H](O)C1OC1O[C@H](CO)[C@@H](O)[C@H](N)[C@H]1O (stereo partly specified) | 0 | 0 | 0 | < 0 | 0.0625 | < 0 |
| CCC(NC(=O)c1ccccc1NC(=O)c1ccc(C)cc1)C(=O)OC (stereo unspecified) | 0 | 1 | 1 | 0.2 | 0.167 | 0.25 |
| CNC(=O)C1Cc2ccccc2N1C(=O)Cc1ccc(F)cc1 (stereo unspecified) | 0 | 0 | 0 | 0.227 | 0.2 | 0.236 |
| COc1ccc(CCN2CCC(NCc3cccc(N(C)C)c3)CC2)cc1 | 0 | 0 | 0 | < 0 | 0.027 | 0.0303 |
| CC(C)N=c1cc2n(-c3ccc(Cl)cc3)c3ccccc3nc-2cc1Nc1ccc(Cl)cc1 | 4 (active) | 4 (active) | 4 (active) | 1 (active) | 1 (active) | 1 (active) |
| COc1ccccc1C(C)NCC(=O)Nc1cc(C(F)(F)F)ccc1Cl (stereo unspecified) | 0 | 0 | 0 | 0.15 | 0.135 | 0.278 |
| O=C(NC1CCN(c2ccnc3ccccc23)C1)c1cccc(C(F)(F)F)c1 (stereo unspecified) | 0 | 0 | 0 | 0.135 | 0.556 (active) | 0.938 (active) |
| C[C@@H]1[C@H](O)[C@@H](C)/C=C/C=C/C=C/C=C/C=C/C=C/C=C/[C@H](O[C@@H]2O[C@H](C)[C@@H](O)[C@H](N)[C@@H]2O)C[C@@H]2O[C@](O)(C[C@@H](O)C[C@@H](O)[C@H](O)CC[C@@H](O)C[C@@H](O)CC(=O)O[C@H]1C)C[C@H](O)[C@H]2C(=O)O | 0 | 0 | 0 | 0.136 | 0.15 | 0.105 |
| CC(=O)Nc1ccc(NC(=O)c2cc(-c3cc(Cl)ccc3O)[nH]n2)cc1 | 0 | 0 | 0 | 0.227 | 0.15 | 0.127 |
| CS(=O)(=O)c1ccc(C(=O)N(CC2CCCO2)c2nc3ccccc3s2)cc1[N+](=O)[O-] (stereo unspecified) | 4 (active) | 4 (active) | 4 (active) | 1 (active) | 1 (active) | 1 (active) |
| COc1ccc(C2=NN(C3CCCCCC3)C(=O)C2(C)C)cc1OCc1ccccn1 | – | – | – | 0.273 | 0.4 | 0.4 |
| c1coc(CNc2nc(N3CCCCC3)nc3ccccc23)c1 | 3 (active) | 2 (active) | 4 (active) | 1 (active) | 1 (active) | 1 (active) |

| SMILES | phenotypic severity score ([1]; 24 h) | phenotypic severity score ([1]; 48 h) | phenotypic severity score ([1]; 72 h) | drug effect ([2]; 24 h) | drug effect ([2]; 48 h) | drug effect ([2]; 72 h) |
| --- | --- | --- | --- | --- | --- | --- |
| COc1cccc(NC(=O)c2c(NC(=O)c3cccnc3)sc3c2CCC3)c1 | 0 | 0 | 0 | 0.25 | 0.222 | 0.438 |
| CN1CCN(c2cc(-c3ccc(F)cc3)nc(-c3ccncc3)n2)CC1 | 0 | 0 | 0 | 0.182 | 0.35 | 0.345 |
| O=C(CN1CCOCC1)Nc1ccc2ncnc(Nc3ccc(OCc4cccc(F)c4)c(Cl)c3)c2c1 | 0 | 0 | 0 | 0.3 | 0.25 | 0.222 |
| O=C(NCc1nnc2n1CCCCC2)c1ccc(-c2ccc(F)cc2)o1 | 1 | 0 | 0 | 0.136 | 0.15 | 0.182 |
| Cc1ccc2[nH]c3c(NCCN(C)C)ncnc3c2c1 | 1 | 0 | 1 | 0.25 | 0.222 | 0.333 |
| C[C@H]1c2cccc(O)c2C(=O)C2=C(O)[C@]3(O)C(=O)C(C(N)=O)=C(O)[C@@H](N(C)C)[C@@H]3[C@@H](O)[C@@H]21 | 0 | 0 | 0 | 0.2 | 0.297 | 0.222 |
| COc1cc(Br)cc2cc(C(=O)Nc3cccc(C(F)(F)F)c3)c(=O)oc12 | 0 | 0 | 0 | 0.1 | 0.0556 | 0.0556 |
| O=C(NCc1ccoc1)N1CCN(Cc2ccc3c(c2)OCO3)CC1 | 0 | 0 | 0 | 0.136 | 0.2 | 0.182 |
| CC(C)(C)n1nc(-c2ccccc2)c2c(N)ncnc21 | 1 | 0 | 0 | 0.182 | 0.2 | 0.127 |
| N=C(N)Nc1ccc(-c2ccc(-c3ccc(N=C(N)N)c(Cl)c3)o2)cc1Cl | 0 | 0 | 0 | < 0 | < 0 | 0.0625 |
| Cc1ccc2nc(Cl)c(CNCc3cccs3)cc2c1 | 0 | 0 | 0 | 0.182 | 0.2 | 0.0727 |
| COC(=O)c1c(NC(=O)c2c(F)c(F)c(F)c(F)c2F)sc2c1CCCCC2 | 2 (active) | 4 (active) | 4 (active) | 1 (active) | 1 (active) | 1 (active) |
| Brc1c(-c2ccc3c(c2)OCO3)nc2ncccn12 | 0 | 0 | 0 | 0.182 | 0.2 | 0.127 |
| CC(=O)NCC1CN(c2ccc(-c3ccc(CNCc4cn[nH]n4)cc3)c(F)c2)C(=O)O1 (stereo unspecified) | 0 | 0 | 0 | 0.05 | 0.0556 | < 0 |
| COc1cc(CN2CCC3(C=Cc4ccccc43)CC2)cc2c1OCO2 | 1 | 1 | 0 | 0.1 | 0.135 | 0.273 |
| COc1cccc(-n2nnnc2S(=O)(=O)Cc2ccccc2)c1 | 4 (active) | 4 (active) | 4 (active) | 1 (active) | 1 (active) | 1 (active) |
| CN1CCCC1CCO[C@](C)(c1ccccc1)c1ccc(Cl)cc1 (stereo partly specified) | 2 (active) | 4 (active) | 4 (active) | 0.9 (active) | 1 (active) | 1 (active) |
| COc1cc(C2=NCCN2)cc2cc(-c3ccc(C4=NCCN4)cc3)oc12 | 0 | 0 | 0 | 0.1 | 0.027 | 0.0303 |
| Cc1ccc2c(c1C)NC(=O)C21NN=C(c2ccccc2)S1 (stereo unspecified) | 2 (active) | 0 | 0 | < 0 | 0.135 | 0.222 |
| N=C(N)Nc1ccc(-c2ccc(-c3ccc(NC(=N)N)cc3Cl)o2)c(Cl)c1 | 0 | 0 | 0 | 0.0526 | 0.111 | 0.125 |
| N#Cc1ccc(-c2ccc(OCC(N)=O)cc2)cc1 | 0 | 1 | 0 | 0.182 | 0.2 | 0.127 |
| c1ccc(C[C@@H]2CN(c3nccc(Oc4ccc(-n5ccnc5)cc4)n3)CCN2)cc1 | 0 | 0 | 0 | 0.1 | 0.111 | 0.188 |
